# Data as given in the supplement of paper PMC10933113.
# Counter-ions that a name gives are not always drawn. ± gives the uncertainty stated by the source.
# Test system: THP-1
# Assay: CD54 surface expression induction over DMSO control (% over DMSO); higher = stronger dendritic cell activation
# Conditions: exposure time: 24 h
# Procedure: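 hCLAT-like CD54 and CD86 surface expression on THP1 cells after 24 h exposure at a single concentration (highest non-cytotoxic concentration, or 100-200 µM if not cytotoxic). Flow cytometry (iQue) was run on 5,000 live cells.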
row,Structure (SMILES),CD54 surface expression induction
1,O=C(O)c1cccnc1Nc1cccc(C(F)(F)F)c1 [Niflumic acid] (100 µM),-11.5 ± 10
2,O=C(O)Cc1cc(I)c(Oc2cc(I)c(O)c(I)c2)c(I)c1 [Tetrac] (100 µM),8.45 ± 9.3
3,O=C(Oc1ccccc1)c1cccc(C(=O)Oc2ccccc2)c1 [Diphenyl isophthalate] (200 µM),-2.76 ± 5
4,COc1ccc(C(=O)/C(Br)=C\C(=O)O)cc1 [Cytembena] (200 µM),62.5 ± 6.9
5,"CCCCNC(=S)NCCCC [N,N'-Dibutylthiourea] (10 µM)",-6.77 ± 3.8
6,c1ccc(CCNc2nc(-c3ccccc3)cs2)cc1 [Fanetizole] (200 µM),-4.51 ± 4.3
7,O=C(O)CCCCCCCCC(=O)O [Decanedioic acid] (200 µM),-0.56 ± 5.1
8,CNc1ccc(O)cc1 [4-(Methylamino)phenol Sulfate] (10 µM),17.6 ± 8.6
9,Cc1cc(C2(c3cc(C)c(O)cc3C)OS(=O)(=O)c3ccccc32)c(C)cc1O [p-Xylenol blue] (200 µM),8.91 ± 6.7
10,"c1ccc(-c2ccccn2)nc1 [2,2'-Dipyridyl] (200 µM)",-9.09 ± 20
11,"C=CC(=O)OCCCCCCOC(=O)C=C [1,6-Hexanediol diacrylate] (100 µM)",-4.54 ± 2.9
12,Cc1ccc2c(c1[N+](=O)[O-])C(=O)c1ccccc1C2=O [2-Methyl-1-nitroanthraquinone] (10 µM),4.18 ± 2.8
13,C=CC(C)(CCC=C(C)C)OC(=O)CC(C)C (stereo not given) [Linalyl isovalerate] (200 µM),16.3 ± 11
14,"Nc1cc(Cl)c(O)c(Cl)c1 [4-Amino-2,6-dichlorophenol] (100 µM)",18 ± 2
15,O=CC(=O)c1ccccc1 [Phenyl glyoxal] (100 µM),-5.43 ± 7.7
16,CC1=C(/C=C/C(C)=C\C=C\C(C)=C\C(=O)O)C(C)(C)CCC1 [9-cis Retinoic acid] (100 µM),44.4 ± 15
17,Cc1c(C)n(CCN(C)C)c2ccc(C(=O)OCCN(C)C)cc12 [Amindocate] (100 µM),-6.56 ± 2.9
18,C=CC(=O)OCCOC(=O)CCC(=O)O [4-[2-(Acryloyloxy)ethoxy]-4-oxobutanoic acid] (200 µM),-1.6 ± 8.8
19,CC/C=C\C/C=C\C/C=C\CCCCCCCC(=O)OCC [Ethyl linolenate] (10 µM),-3.84 ± 2.1
20,C=CCOC(=O)/C=C\C(=O)OCC=C [Diprop-2-en-1-yl (2Z)-but-2-enedioate] (203 µM),-3.66 ± 5.6

row,Structure (SMILES),CD54 surface expression induction
1,Cc1c(C)n(Cc2ccccc2)c2ccc(C(=O)OCCN(C)C)cc12 [Indocate] (200 µM),30.6 ± 5
2,"CC(C)=CCC/C(C)=C\CO [(2Z)-3,7-Dimethylocta-2,6-dien-1-ol] (200 µM)",-9.15 ± 2.5
3,CCN(CC)CCSC(=O)C(c1ccccc1)c1ccccc1 [Thiphenamil] (200 µM),99.2 ± 12
4,CO[C@@]12[C@H](COC(N)=O)C3=C(C(=O)C(C)=C(N)C3=O)N1C[C@@H]1N[C@@H]12 [Mitomycin C] (100 µM),55.6 ± 52
5,CC(=O)Oc1ccc(C2(c3ccc(OC(C)=O)cc3)C(=O)Nc3ccccc32)cc1 [Oxyphenisatin acetate] (100 µM),9.56 ± 1.9
6,COc1ccc(-c2cc(=S)ss2)cc1 [Anethole trithione] (100 µM),-12.4 ± 13
7,CCOc1ccc2nc(S(N)(=O)=O)sc2c1 [Ethoxzolamide] (200 µM),3.81 ± 6
8,Cc1ccc(O)c(-n2nc3ccccc3n2)c1 [2-(2H-Benzotriazol-2-yl)-4-methylphenol] (100 µM),3.46 ± 3.3
9,CCCCCCCCN [n-Octylamine] (100 µM),-6.09 ± 0.05
10,CC(C)CCCCCCCOC(=O)c1ccc(C(=O)OCCCCCCCC(C)C)c(C(=O)OCCCCCCCC(C)C)c1 [Triisodecyl trimellitate] (163 µM),10.7 ± 46
11,COC(=O)Nc1nc2ccc(C(=O)C3CC3)cc2[nH]1 [Cyclobendazole] (100 µM),-7.19 ± 4.8
12,"Nc1nnc(-c2ccc([N+](=O)[O-])o2)o1 [2-Amino-5-(5-nitro-2-furyl)-1,3,4-oxadiazole] (10 µM)",-7.68 ± 3.2
13,Nc1ncn([C@@H]2O[C@H](CO)[C@@H](O)[C@H]2O)c(=O)n1 [5-Azacytidine] (10 µM),-4.02 ± 3.5
14,COC(=O)CCCCCCCC(=O)OC [Dimethyl nonanedioate] (200 µM),-1.14 ± 2.1
15,CCCSS/C(CCO)=C(/C)N(C=O)Cc1cnc(C)nc1N [Prosultiamine] (10 µM),-0.63 ± 2.5
16,COC(=O)Nc1nc2cc([S+]([O-])c3ccccc3)ccc2[nH]1 (stereo not given) [Oxfendazole] (100 µM),17.4 ± 3.6
17,Oc1ccc2ccccc2c1N=Nc1ccccc1 [C.I. Solvent Yellow 14] (200 µM),-0.27 ± 5.9
18,CCCCOCCOCCOCCO [2-[2-(2-Butoxyethoxy)ethoxy]ethanol] (115 µM),20.1 ± 15
19,CC(C)=CCC1C(=O)N(c2ccccc2)N(c2ccccc2)C1=O [Feprazone] (200 µM),62.3 ± 3
20,CC1COc2ccccc2N1C(=O)C(Cl)Cl (stereo not given) [Benoxacor] (10 µM),13.4 ± 3.8
